Laboratory results published in paper PMC7862700, “An all-to-all approach to the identification of sequence-specific readers for epigenetic DNA modifications on cytosine”.

Legend:
Experiment in all cases: DAPPL (digital affinity profiling via proximity ligation, sequencing); 10 mM Tris-HCl pH 7.5, 50 mM NaCl, 1 mM DTT, 4% glycerol, room temperature, 30 min; GST-TFs on glutathione beads, 16-mer random dsDNA library, 0.1% formaldehyde crosslink after washing; high values mean tight binding
Conditions in all cases: protein: recombinant; tags: N-terminal GST; dsDNA, one strand shown
FEV = target: T1, FEV (Homo sapiens, UniProt Q99581 1-238)
T1 sequence: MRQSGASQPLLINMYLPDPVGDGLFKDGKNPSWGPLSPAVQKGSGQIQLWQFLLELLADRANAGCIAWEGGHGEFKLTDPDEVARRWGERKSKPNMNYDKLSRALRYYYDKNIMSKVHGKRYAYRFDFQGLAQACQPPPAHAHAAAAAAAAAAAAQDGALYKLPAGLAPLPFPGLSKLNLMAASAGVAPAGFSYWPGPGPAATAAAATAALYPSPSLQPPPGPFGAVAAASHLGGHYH
How it was run: (§1)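 Beads coated with glutathione captured GST-fused human transcription factors that had been expressed in yeast, and the factors were then given DNA barcodes and pooled with a tag-only sample. The pools were incubated with 200 nmole of a random double-stranded 16-mer DNA library in Tris/NaCl/DTT/glycerol buffer for 30 min at room temperature, washed, crosslinked with 0.1% formaldehyde and proximity-ligated with BsaI/T4 ligase at 37 °C for 1 h. PCR amplification and Illumina NextSeq500 sequencing came last. Binding signal is each hexamer's read frequency for a factor divided by its frequency for the tag-only sample.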

ETV5 = ETV5 (Homo sapiens, UniProt P41161 1-510)
How it was run: as §1

SPIC = target: T2, SPIC (Homo sapiens, UniProt Q8N5J4 1-248)
T2 sequence: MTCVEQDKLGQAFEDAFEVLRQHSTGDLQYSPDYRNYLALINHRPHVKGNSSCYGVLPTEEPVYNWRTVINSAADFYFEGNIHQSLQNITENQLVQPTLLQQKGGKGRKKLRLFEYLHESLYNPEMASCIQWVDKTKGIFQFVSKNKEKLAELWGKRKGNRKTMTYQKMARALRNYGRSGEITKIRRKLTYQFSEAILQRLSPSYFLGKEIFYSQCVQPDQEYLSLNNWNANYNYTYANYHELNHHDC
How it was run: as §1

ELF4 = ELF4 (Homo sapiens, UniProt Q99607 1-663)
How it was run: as §1

ELK4 = target: T3, ELK4 (Homo sapiens, UniProt P28324-2 1-405)
T3 sequence: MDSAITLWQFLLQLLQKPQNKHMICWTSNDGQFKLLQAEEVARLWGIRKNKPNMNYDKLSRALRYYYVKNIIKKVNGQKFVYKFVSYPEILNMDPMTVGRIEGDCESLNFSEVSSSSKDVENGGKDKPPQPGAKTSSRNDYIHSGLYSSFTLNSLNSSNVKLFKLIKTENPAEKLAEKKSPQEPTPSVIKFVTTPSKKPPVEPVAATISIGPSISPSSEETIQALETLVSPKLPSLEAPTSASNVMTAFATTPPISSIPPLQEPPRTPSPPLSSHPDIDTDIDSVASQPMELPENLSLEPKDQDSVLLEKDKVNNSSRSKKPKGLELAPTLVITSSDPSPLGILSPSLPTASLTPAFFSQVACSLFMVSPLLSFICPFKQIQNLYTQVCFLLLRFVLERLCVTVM
How it was run: as §1

ETV2 = target: T4, ETV2 (Homo sapiens, UniProt O00321 1-342)
T4 sequence: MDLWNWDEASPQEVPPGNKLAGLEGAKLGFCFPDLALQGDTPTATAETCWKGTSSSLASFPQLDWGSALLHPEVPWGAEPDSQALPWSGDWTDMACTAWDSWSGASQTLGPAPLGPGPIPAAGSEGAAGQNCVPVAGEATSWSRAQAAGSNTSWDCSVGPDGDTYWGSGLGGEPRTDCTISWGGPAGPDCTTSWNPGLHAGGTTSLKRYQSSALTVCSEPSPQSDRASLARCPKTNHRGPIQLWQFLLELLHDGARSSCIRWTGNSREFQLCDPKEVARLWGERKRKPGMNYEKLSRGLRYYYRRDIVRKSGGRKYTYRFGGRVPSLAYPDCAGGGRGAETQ
How it was run: as §1

ELF3 = target: T5, ELF3 (Homo sapiens, UniProt P78545 1-371)
T5 sequence: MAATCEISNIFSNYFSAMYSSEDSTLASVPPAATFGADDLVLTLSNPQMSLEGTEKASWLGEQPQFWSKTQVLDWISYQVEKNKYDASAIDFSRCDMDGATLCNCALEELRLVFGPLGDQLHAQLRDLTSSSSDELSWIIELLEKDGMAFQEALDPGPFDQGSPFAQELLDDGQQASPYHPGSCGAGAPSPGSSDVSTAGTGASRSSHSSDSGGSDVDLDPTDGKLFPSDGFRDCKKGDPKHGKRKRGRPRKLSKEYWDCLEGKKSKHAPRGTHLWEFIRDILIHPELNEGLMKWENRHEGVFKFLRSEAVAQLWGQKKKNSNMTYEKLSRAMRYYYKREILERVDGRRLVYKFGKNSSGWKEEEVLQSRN
How it was run: as §1

ETV1 = ETV1 (Homo sapiens, UniProt P50549 1-477)
How it was run: as §1

ERF = target: T6, ERF (Homo sapiens, UniProt P50548 1-548)
T6 sequence: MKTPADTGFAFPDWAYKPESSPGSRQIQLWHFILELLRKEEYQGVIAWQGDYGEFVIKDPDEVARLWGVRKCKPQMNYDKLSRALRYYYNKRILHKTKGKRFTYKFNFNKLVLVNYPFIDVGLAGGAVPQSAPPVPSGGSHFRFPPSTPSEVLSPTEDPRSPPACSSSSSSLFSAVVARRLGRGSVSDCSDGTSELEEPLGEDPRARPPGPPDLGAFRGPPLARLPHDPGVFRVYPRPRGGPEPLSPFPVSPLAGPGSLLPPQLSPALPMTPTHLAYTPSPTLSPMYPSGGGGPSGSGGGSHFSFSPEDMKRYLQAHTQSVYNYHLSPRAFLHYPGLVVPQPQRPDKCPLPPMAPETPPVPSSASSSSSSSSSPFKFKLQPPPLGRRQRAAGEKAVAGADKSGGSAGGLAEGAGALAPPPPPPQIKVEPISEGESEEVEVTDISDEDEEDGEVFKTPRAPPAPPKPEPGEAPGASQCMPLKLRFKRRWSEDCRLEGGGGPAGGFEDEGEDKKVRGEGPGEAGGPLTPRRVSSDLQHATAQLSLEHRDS
How it was run: as §1

ETV3L = target: T7, ETV3L (Homo sapiens, UniProt Q6ZN32 1-361)
T7 sequence: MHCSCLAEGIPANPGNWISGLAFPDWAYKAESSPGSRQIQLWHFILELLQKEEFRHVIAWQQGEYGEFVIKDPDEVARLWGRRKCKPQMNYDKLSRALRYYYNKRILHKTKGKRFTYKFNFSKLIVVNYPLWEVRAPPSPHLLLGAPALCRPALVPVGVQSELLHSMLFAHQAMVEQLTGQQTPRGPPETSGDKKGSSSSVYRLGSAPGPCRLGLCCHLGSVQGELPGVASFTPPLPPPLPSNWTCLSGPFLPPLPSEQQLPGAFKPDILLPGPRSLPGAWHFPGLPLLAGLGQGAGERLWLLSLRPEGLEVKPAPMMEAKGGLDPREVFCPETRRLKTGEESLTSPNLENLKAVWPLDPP
How it was run: as §1

ETS2 = target: T8, ETS2 (Homo sapiens, UniProt P15036 1-469)
T8 sequence: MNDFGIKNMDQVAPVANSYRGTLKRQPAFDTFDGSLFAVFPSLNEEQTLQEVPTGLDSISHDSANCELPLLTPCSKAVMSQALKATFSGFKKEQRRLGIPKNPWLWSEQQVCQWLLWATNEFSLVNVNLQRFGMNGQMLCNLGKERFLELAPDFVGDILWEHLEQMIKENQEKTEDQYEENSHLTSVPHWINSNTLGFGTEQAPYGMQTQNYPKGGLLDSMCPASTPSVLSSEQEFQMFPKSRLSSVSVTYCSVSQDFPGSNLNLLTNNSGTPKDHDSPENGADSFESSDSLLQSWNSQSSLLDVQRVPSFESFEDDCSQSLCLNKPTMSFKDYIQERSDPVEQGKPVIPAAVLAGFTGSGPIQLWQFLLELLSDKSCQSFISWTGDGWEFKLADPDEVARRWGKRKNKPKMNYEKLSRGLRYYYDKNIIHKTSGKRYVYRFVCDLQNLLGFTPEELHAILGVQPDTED
How it was run: as §1

SPDEF = target: T9, SPDEF (Homo sapiens, UniProt O95238 1-335)
T9 sequence: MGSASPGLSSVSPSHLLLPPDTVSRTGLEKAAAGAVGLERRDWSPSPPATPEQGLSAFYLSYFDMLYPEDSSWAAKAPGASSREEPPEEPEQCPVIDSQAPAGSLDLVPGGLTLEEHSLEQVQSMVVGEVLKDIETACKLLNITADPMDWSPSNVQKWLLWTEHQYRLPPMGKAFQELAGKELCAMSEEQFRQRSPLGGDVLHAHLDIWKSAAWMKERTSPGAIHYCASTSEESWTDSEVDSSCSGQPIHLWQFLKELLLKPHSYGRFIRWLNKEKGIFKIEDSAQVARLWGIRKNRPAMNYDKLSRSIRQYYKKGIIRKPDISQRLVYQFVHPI
How it was run: as §1

ETV7 = target: T10, ETV7 (Homo sapiens, UniProt Q9Y603 1-341)
T10 sequence: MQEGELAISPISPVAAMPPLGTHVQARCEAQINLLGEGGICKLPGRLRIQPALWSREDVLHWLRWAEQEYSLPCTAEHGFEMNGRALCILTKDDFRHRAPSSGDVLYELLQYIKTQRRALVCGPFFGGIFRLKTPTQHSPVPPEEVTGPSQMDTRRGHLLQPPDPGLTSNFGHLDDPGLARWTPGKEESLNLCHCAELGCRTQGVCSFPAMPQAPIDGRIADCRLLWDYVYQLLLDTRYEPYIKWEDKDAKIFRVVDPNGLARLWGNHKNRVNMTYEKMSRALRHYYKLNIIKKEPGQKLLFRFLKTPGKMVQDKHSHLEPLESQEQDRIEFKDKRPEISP
How it was run: as §1

ELF5 = target: T11, ELF5 (Homo sapiens, UniProt Q9UKW6-2 1-255)
T11 sequence: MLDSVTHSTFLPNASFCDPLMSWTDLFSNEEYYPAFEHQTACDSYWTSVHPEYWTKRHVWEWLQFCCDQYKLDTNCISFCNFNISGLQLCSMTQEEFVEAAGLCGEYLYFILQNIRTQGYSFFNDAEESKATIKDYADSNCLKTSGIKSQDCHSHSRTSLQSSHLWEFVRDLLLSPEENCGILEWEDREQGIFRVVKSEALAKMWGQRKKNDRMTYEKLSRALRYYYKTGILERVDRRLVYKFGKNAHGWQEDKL
How it was run: as §1

ETV3 = target: T12, ETV3 (Homo sapiens, UniProt P41162-2 1-143)
T12 sequence: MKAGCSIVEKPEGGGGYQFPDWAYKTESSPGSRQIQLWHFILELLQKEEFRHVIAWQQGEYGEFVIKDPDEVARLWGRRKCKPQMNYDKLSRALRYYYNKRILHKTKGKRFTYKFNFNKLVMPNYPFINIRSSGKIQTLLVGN
How it was run: as §1

ETV6 = ETV6 (Homo sapiens, UniProt P41212 1-452)
How it was run: as §1

ELF4, sequence (Q99607 whole entry): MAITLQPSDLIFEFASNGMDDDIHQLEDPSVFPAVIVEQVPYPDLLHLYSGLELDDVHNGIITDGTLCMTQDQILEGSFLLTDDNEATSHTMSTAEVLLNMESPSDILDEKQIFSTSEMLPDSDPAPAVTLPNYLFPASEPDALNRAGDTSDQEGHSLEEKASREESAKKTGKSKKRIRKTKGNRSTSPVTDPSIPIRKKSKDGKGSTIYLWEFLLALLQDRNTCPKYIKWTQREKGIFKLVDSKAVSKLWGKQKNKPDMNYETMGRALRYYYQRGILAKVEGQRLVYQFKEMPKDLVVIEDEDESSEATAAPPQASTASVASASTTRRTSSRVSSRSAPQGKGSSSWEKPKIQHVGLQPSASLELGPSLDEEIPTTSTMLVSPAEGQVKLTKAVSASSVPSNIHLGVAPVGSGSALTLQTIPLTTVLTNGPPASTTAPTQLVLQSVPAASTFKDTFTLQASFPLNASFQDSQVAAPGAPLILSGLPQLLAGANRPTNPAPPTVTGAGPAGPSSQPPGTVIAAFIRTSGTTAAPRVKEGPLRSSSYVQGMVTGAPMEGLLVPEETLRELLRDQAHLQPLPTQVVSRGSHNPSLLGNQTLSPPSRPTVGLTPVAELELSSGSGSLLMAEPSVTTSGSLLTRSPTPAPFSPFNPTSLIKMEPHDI
ETV1, sequence (P50549 whole entry): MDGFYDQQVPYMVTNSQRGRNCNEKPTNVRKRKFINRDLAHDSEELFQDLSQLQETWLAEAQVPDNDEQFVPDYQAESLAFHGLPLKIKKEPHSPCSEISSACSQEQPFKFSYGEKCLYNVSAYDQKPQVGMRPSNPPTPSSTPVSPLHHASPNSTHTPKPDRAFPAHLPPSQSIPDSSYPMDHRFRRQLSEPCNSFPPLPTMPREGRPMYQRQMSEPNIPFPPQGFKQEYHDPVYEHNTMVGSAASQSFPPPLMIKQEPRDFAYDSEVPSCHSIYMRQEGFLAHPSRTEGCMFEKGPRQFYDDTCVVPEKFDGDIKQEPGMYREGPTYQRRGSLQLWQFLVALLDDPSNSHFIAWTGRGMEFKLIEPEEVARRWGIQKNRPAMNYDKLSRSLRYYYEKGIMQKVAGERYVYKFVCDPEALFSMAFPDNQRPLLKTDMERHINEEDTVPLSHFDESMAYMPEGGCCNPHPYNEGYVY
ETV6, sequence (P41212 whole entry): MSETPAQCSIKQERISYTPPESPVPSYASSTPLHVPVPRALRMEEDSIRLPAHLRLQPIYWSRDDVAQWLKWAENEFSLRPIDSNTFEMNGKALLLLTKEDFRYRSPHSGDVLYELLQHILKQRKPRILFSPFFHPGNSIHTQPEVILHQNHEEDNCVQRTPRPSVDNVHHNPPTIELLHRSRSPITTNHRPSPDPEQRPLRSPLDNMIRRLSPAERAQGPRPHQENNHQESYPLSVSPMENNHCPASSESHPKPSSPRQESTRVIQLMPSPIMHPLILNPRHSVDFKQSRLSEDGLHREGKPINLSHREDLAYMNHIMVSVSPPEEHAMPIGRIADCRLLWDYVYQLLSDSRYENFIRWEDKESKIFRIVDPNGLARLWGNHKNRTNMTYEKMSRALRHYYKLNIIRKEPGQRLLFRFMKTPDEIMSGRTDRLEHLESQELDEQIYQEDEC
ETV5, sequence (P41161 whole entry): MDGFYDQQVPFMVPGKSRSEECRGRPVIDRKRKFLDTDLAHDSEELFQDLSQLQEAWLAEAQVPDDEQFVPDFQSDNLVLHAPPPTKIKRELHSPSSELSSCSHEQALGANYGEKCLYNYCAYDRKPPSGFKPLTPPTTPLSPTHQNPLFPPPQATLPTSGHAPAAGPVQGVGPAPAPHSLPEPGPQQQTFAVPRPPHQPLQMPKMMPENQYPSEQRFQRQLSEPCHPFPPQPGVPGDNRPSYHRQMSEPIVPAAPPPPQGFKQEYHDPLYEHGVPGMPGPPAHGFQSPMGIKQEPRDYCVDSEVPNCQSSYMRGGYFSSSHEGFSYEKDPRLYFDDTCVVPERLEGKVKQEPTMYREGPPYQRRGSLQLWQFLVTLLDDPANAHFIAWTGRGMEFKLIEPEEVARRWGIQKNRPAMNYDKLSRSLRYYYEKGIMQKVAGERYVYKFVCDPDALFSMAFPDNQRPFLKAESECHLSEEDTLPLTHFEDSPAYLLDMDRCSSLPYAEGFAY

CCGGTT
binding signal (FEV): 2.7 fold enrichment (6-mer frequency, TF over GST control)
binding signal (ETV5): 2.15 fold enrichment (6-mer frequency, TF over GST control)
binding signal (SPIC): 1.68 fold enrichment (6-mer frequency, TF over GST control)
binding signal (ELF4): 1.83 fold enrichment (6-mer frequency, TF over GST control)
binding signal (ELK4): 1.87 fold enrichment (6-mer frequency, TF over GST control)
binding signal (ETV2): 2.08 fold enrichment (6-mer frequency, TF over GST control)
binding signal (ELF3): 2.09 fold enrichment (6-mer frequency, TF over GST control)
binding signal (ETV1): 2.04 fold enrichment (6-mer frequency, TF over GST control)
binding signal (ERF): 1.82 fold enrichment (6-mer frequency, TF over GST control)
binding signal (ETV3L): 1.94 fold enrichment (6-mer frequency, TF over GST control)
binding signal (ETS2): 1.96 fold enrichment (6-mer frequency, TF over GST control)
binding signal (SPDEF): 2.99 fold enrichment (6-mer frequency, TF over GST control)
binding signal (ETV7): 1.77 fold enrichment (6-mer frequency, TF over GST control)
binding signal (ELF5): 2.37 fold enrichment (6-mer frequency, TF over GST control)
binding signal (ETV3): 2.05 fold enrichment (6-mer frequency, TF over GST control)
binding signal (ETV6): 2.19 fold enrichment (6-mer frequency, TF over GST control)
